98 compounds from PubChem BioAssay AID2315 (National Center for Advancing Translational Sciences (NCATS), 2010) can be followed below.

As usually defined, the inhibition is the drop in the measured response relative to a control, in per cent.

The campaign covered roughly 290,000 compounds. About 27,000 (9.3%) were called active. What follows is part of a selection rich in actives, with near analogues and random picks from the rest. A number with no mark means an inactive call. Rule as the data show it: active = inhibition mostly above about 28% (no sharp cut-off); inactive = mostly below about 43%.

This assay is described as follows: A qHTS for Small Molecule Inhibitors of Shiga Toxin. Also: 0% is about no effect. The note with it: Vero cells, Shiga toxin protein synthesis inhibition reporter; at 38.7 µM, active compounds read high. (qHTS replaces the single test concentration by a dilution series.)
In the case of `CN(C)CCCNC(=O)c1cc(C(=O)Cc2ccc(Cl)cc2)c[nH]1`, the inhibition is -5.52%.
For the compound `O=C(Cn1ccc2cc(S(=O)(=O)N3CCCC3)ccc21)NCc1ccccc1`, the inhibition is -6.39%.
The result for `CCOC(=O)c1nc(-c2ccc3c(c2)OCO3)[nH]c1C` reads 41% (active); that for `COc1ccc(CN2CCC(=O)c3ccccc3S2(=O)=O)cc1`, -3.72%.
The result for `O=S(=O)(NC1CCCC1)c1ccc(-n2cnnn2)cc1` reads -3.47%.
Then `O=C(CSc1nnnn1-c1ccc2c(c1)CCC2)Nc1ccc2c(c1)OCCO2`, with 33.4%; and `O=C1NN(c2ccccc2)C(=O)/C1=C/c1ccc(-c2cccc(C(=O)O)c2)o1`, with 18.2%.
Take `COc1ccc(C(=O)n2nc(C)c(Br)c2C)cc1OC`: the inhibition was 1.86%.
Take `O=C(c1ccccc1)N1CCC(CC2CC(c3ccc(Cl)cc3)=NO2)(C(=O)NCC2CCCCC2)CC1` (stereo not drawn): the inhibition was -0.8%.
Then `O=C(Nc1ccc2sc3ccccc3c(=O)c2c1)c1ccccc1Cl`, with 93.9% (active); and `COc1cccc(NC(=S)N(Cc2ccc(C)cc2)Cc2ccccn2)c1`, with -9.99%.
For `COc1ccc(/C=N/Nc2cc(N3CCOCC3)nc(C)n2)c(OC)c1`, the inhibition is 6.01%.
Take `COC(=O)/C=C\C(=O)Nc1cccc([N+](=O)[O-])c1`: the inhibition is 26.5%.
`O=C(N/N=C/c1ccccn1)c1cccnc1`: the inhibition was 39.2% (active).
Take `Cc1ccc2c(c1)NCC(C(=O)NC1CCC(C)CC1)O2` (stereo not drawn): the inhibition was 64.8% (active).
The result for `O=C(O)CCCn1cc(NC(=O)COc2cccc(Cl)c2)cn1` reads 12.7%.
The result for `CCCN1CCn2c3c(c4cc(Br)ccc42)CCCC31` (stereo not drawn) reads 31.7% (active).
On to `Cc1cc(=O)cc(C)n1-c1ccc(Cl)c(Cl)c1`, for which the inhibition was 14.3%.
For `O=C(NC(=O)N1CCOCC1)c1ccccc1`, the inhibition is 6.72%.
The result for `CCCN(CCC)c1ccc(C(O)c2nnc(-c3ccccc3)o2)cc1` (stereo not drawn) reads 29.6%; that for `CC(=O)c1cnc(SCCN2C(=O)c3ccccc3C2=O)nc1C`, -12.2%; that for `CS(=O)(=O)Nc1ccc(C2=NN(S(C)(=O)=O)C(c3cccs3)C2)cc1` (stereo not drawn), 63.1% (active).
`CCn1c(Cc2ccc(OC)cc2)nnc1SCC(=O)Nc1ccc(N2CCOCC2)cc1`: the inhibition is 1.72%.
The result for `COc1ccc(-c2csc(Nc3ccc(O)cc3)n2)cc1` reads 92.3% (active); that for `CCc1nnc(NC(=O)CCCSc2nc3ccccc3[nH]2)s1`, 13.8%; that for `CNc1ccc(NC(C)=O)cc1[N+](=O)[O-]`, -5.19%.
`N#Cc1c(-c2ccccc2)nc(SCc2ccc([N+](=O)[O-])cc2)[nH]c1=O`: the inhibition was -3.91%.
Then `COc1cc(C(=O)N2CCN(C3CCC(C)CC3)CC2)cc(OC)c1OC` (stereo not drawn), with -9.82%.
The result for `CCc1ccc(-c2nc(SCC(=O)NC3CCCC3)n[nH]2)cc1` reads 22.7% (active); that for `Cc1ccc(-n2c(C)cc(/C=N\NC(=O)CC(=O)NC(C)C)c2C)cc1`, 21.4%.
The result for `COc1ccc(C)cc1NC(=O)NCCCCc1ccccc1` reads 14.6%.
For the compound `O=C(CSC1=NCCS1)Nc1nc(-c2ccccc2)cs1`, the inhibition was 29.7%.
The result for `Cc1cc(NC(=O)COc2ccc(Cl)cc2Cl)n(CCC#N)n1` reads 87.8%; that for `COc1cccc(NC(=O)N2CCC(NC(=O)C(Cc3cccc(C)c3)NC(C)=O)CC2)c1` (stereo not drawn), 1.56%; that for `Cc1ccc(S(=O)(=O)N2CCC3(CC2)OCCO3)c(C)c1`, 19.9%.
On to `Cc1ccc(S(=O)(=O)c2c[nH]c3ccc(C)cc3c2=O)cc1`, for which the inhibition was -5.73%.
Regarding `COc1cccc(NC(=O)CCNS(=O)(=O)c2ccc3c(c2)oc(=O)n3C)c1`, the inhibition was 14.5%.
Consider `CCCCNC(=O)N(O)C1N(/N=C/c2ccc(N(C)C)cc2)C(=S)SC1(C)C` (stereo not drawn), for which the inhibition is -5.76%.
As to `Cc1ccc2nc(SCC(=O)NC3CCCC3)[nH]c2c1`, the inhibition is -2.14%.
As for `COc1ccc(OCC(=O)N2CCOCC2)cc1`, the inhibition was 51.9%.
The result for `CC1CCN(C(=O)C2CCN(S(=O)(=O)N3CCC4(CC3)OCCO4)CC2)CC1` reads -15.9%.
As for `COc1ccc(-n2cnc3cc(NCc4ccco4)ccc32)cc1`, the inhibition is 66.3%.
For `COc1cccc(-c2coc3cc4oc(=O)c(CC(=O)O)c(C)c4cc23)c1`, the inhibition was 5.32%.
Then `O=C(Cc1c(Cl)cccc1Cl)NC1CC1`, with -3.23%.
`CCCC1=Nc2cc(C(=O)NCCN3CCCC3)ccc2Sc2ccccc21`: the inhibition is -5.59%.
The result for `CCN1C(=O)/C(=c2\s/c(=C3\Sc4ccccc4N3C)c(=O)n2C)N(C)C1=S` reads 40.9% (active); that for `CNS(=O)(=O)c1cccc(C(=O)NCC2CCCCC2)c1`, 10.6%.
For `NS(=O)(=O)c1ccc(NC(=S)N2CCCC2)cc1`, the inhibition was -27.4%.
For the compound `O=C(Nc1ccc(N2CCOCC2)c(Cl)c1)c1ccc(S(=O)(=O)N2CCOCC2)cc1`, the inhibition is -13.3%.
Then `COc1ccc(/C(C)=N/N2CCOCC2)c(O)c1`, with 47.1% (active); and `O=C(Nc1ccc(-n2cccn2)cc1)C1CCN(Cc2ccsc2)CC1`, with -3%.
Then `COc1ccccc1-c1nnc(NC(=O)c2cccc(N3C(=O)CCC3=O)c2)o1`, with -10.7%.
Consider `CC(C)(C)NC(=O)CSC(=Nc1ccccc1F)NC#N`, for which the inhibition was 33.9% (active).
Then `CC1(C(=O)NCCc2c[nH]c3ccccc23)C=CC2(CCCCC2)N1C(=O)c1ccccc1` (stereo not drawn), with 14.3%.
`O=C(COC(=O)c1c2c(nc3ccccc13)/C(=C\c1cccs1)CCC2)Nc1ccccc1Cl`: the inhibition is 24.9%.
The result for `O=C(NNC(=S)NC1CC2CCC1C2)c1ccc(Cl)cc1` (stereo not drawn) reads 12.4%; that for `O=C(CCCC(=O)N1CCN(c2cccc(Cl)c2)CC1)c1ccccc1`, 25.1% (active); that for `O=C1CCc2cc(S(=O)(=O)N3CCC(C(=O)NCc4ccccc4Cl)CC3)ccc2N1`, -4.83%.
The result for `O=C(COC(=O)C1CCCCC1)Nc1ccc([N+](=O)[O-])cc1` reads 30.9%.
Then `COc1ccc(/C=C(/NC(=O)c2ccc(C)cc2)c2nc3ccccc3[nH]2)cc1OC`, with -2.72%; and `CC(C)[C@@H]1COC(c2cccc(C3=N[C@H](C(C)C)CO3)c2)=N1`, with 46.5% (active).
With `Cc1ccc(NC(=O)c2csc3c2CCCC3)cc1`, the inhibition is 110% (active).
As for `CCOc1ccccc1NC(=O)CCS(=O)(=O)c1cccc2nsnc12`, the inhibition is -10.2%.
As to `Cn1cccc1C(=O)Nc1nccs1`, the inhibition is 39.3% (active).
The result for `COC(=O)[C@]1(S(=O)(=O)c2ccccc2)C[C@@H]2ON=C(c3ccc(OC)cc3)[C@@H]2C1` reads 13.5%; that for `CCOc1c(OC)cccc1C(=O)NCC1(c2ccccc2)CCCC1`, -6.29%.
Then `O=S1(=O)CCO[C@H]2Cc3ccccc3[C@H]2N1Cc1ccccc1`, with -2.08%; and `CN(Cc1nc2ccc(F)cc2[nH]1)Cc1nc(CC2CC2)no1`, with 48% (active); and `Cc1cc(=O)n2nc(N3CCCC(C(=O)NCc4ccc(Cl)cc4)C3)sc2n1` (stereo not drawn), with -10.3%.
The result for `CS(=O)(=O)c1ccc2nc(NC(=O)CN3CCCCCC3)sc2c1` reads 18.3%; that for `COc1ccccc1-c1c(C)nn2c(C)c(C(C)=O)cnc12`, 3.88%; that for `CCC(=O)N(CCc1ccccc1)Cc1cc2cc(C)ccc2[nH]c1=O`, -0.364%.
`COc1ccc(/C=C(/NC(=O)c2ccccc2)C(=O)Nc2cccc(C(=O)O)c2)cc1`: the inhibition is -15.3%.
The result for `O=C(c1ccc(F)cc1)N1CCC(n2nnc3ccccc32)CC1` reads 111% (active); that for `COc1cccc(NC(=O)CN(C)CC(=O)Nc2ccc3c(c2)CCC3)c1`, -9.55%.
The result for `Cc1cc(C)nc(NS(=O)(=O)c2ccc(N/C=C\C(=O)c3cccs3)cc2)n1` reads 97.2% (active).
On to `Cc1ccc(NS(=O)(=O)c2c(C)[nH]c(C)c2C(=O)N2CCCCC2)c(C)c1`, for which the inhibition was -1.7%.
The result for `CCCSc1nsc(N)n1` reads 11%.
Then `COc1ccc(NC(=O)CN2C(=O)COc3ccc(S(=O)(=O)N4CCOCC4)cc32)c(OC)c1`, with -2.93%; and `CCCc1ccc(OCCNC(=O)c2ccccc2Br)cc1`, with 34.3%.
Then `Cc1c(C(=O)N2CCCc3ccccc32)oc2ccccc12`, with 33.8%; and `O=C(NC1Cc2ccccc2C1)c1cc(COc2cccc(C(F)(F)F)c2)on1`, with -0.154%.
For the compound `Cc1nc2cc(C(F)(F)F)ccc2n1CCNc1nc(-c2cc(Cl)c(N)c(Cl)c2)cs1`, the inhibition was -1.88%.
Regarding `COc1ccc(CCNC(=O)C(=O)NCC2OCCN2S(=O)(=O)c2ccc(OC)c(C)c2)cc1` (stereo not drawn), the inhibition is 2.43%.
The result for `Cc1ccc(NS(=O)(=O)c2ccc3c(c2)oc(=O)n3C)c(C)c1` reads 0.571%.
Then `COC(=O)c1ccc(C(NC(=O)OCc2ccccc2)/C(C)=C/[C@@H](C)C(=O)NCc2ccc(OC)c(OC)c2)cc1` (stereo partly drawn), with -13.4%; and `COC(=O)c1sccc1NC(=O)c1ccc(Cl)cc1`, with -2.96%; and `O=C(c1ccco1)N1CCN(c2cccc(Cl)c2)CC1`, with 24.3% (active).
Consider `Cc1c2cnn(CC(=O)NCCCN3CC(C)CC(C)C3)c(=O)c2c(C)n1Cc1ccc(Cl)cc1` (stereo not drawn), for which the inhibition is 10.2%.
Turning to `COc1ccc(-c2noc(CNC(=O)C(C)Oc3ccccc3)n2)cc1` (stereo not drawn), the inhibition is 11.6%.
Regarding `COc1ccc(S(=O)(=O)N(CC(=O)N/N=C/c2ccc(C(=O)O)cc2)Cc2ccccc2)cc1OC`, the inhibition was 1.95%.
With `Cc1ccc(CNC(=O)CCN2C(=O)[C@@H]3Cc4ccccc4CN3C2=O)cc1`, the inhibition was 8.09%.
As for `COc1ccc(-n2nc(C(=O)Nc3cc(OC)c(OC)c(OC)c3)c3ccccc3c2=O)c(OC)c1`, the inhibition is -1.7%.
The result for `CCOC(=O)C1=C(C)NC(=S)NC1c1cccs1` (stereo not drawn) reads -11.1%; that for `Cc1ccc(S(=O)(=O)NCC(=O)N2CCN(c3ccccn3)CC2)cc1`, -5.02%.
Then `COc1ccccc1-c1cc(C(=O)N2CCCCC2)no1`, with 102% (active); and `CCN(Cc1ccccc1)C(=O)CN1C(=S)NC(C)(C)CC1C` (stereo not drawn), with -3.94%.
Then `Cc1ccc(Nc2nnc(SCC(=O)c3cc4ccccc4o3)s2)cc1C`, with 19.8%.
